Sa growth 42C: inhibitors of Staphylococcus aureus growth at 42 °C; S. aureus RN4220 growth, OD600, 20 h; stronger effect = lower value; relative growth, % (no concentration beside the values); 170,000 tested, 0.53% active;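 active means relative growth at most 50% at the other temperature and 20+ points below 30 °C, or under 10% at both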
S aureus helic: blocks Staphylococcus aureus DNA helicase. purified S. aureus helicase, fluorescence unwinding assay. inhibition, % (concentration not given with the values). 120,000 tested, 0.05% active. AID 485395; in the data active means inhibition above about 25%, passing the limit was not always enough;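 further: 0% = mean of negative control wells and 100% = mean of positive control wells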
* marks the source's active call; other numbers are inactive results; x = no result shown; ! = not active in a repeat. The entries come from a sample that favours hits as a whole.

SMILES	Sa growth 42C	S aureus helic
COC(=O)c1ccc(C2N=C(c3ccccc3C)NO2)cc1 (stereo not given)	62.1	0.0
CCCCN1COc2c(cc(Cl)c3cccnc23)C1	1.0*	8.0
COc1c(N2C[C@@H]3CCCN[C@@H]3C2)c(F)cc2c(=O)c(C(=O)O)cn(C3CC3)c12	-0.9*	x
Cc1nn(-c2ccccc2)c2sc(C(=O)NCCc3ccc(S(N)(=O)=O)cc3)cc12	66.0	-3.0
CS(=O)c1sc(C(=O)OCc2ccccc2)c2c1C(=O)CC(C)(C)C2 (stereo not given)	-0.7*	x
O=C1C(=Cc2cccnc2)C(=O)c2ccccc21	64.1	-5.0
CCc1c(C)sc2c1CCN(C(=O)Nc1cc(C)cc(C)c1)C2c1ccccc1 (stereo not given)	89.3	x
Oc1ccc2c(c1)c(-c1ccccc1)nn2-c1ccccc1	19.7*	-26.0
COc1ccc(OCCCn2ccnc2)cc1	83.9	10.0
CC(N)c1ccc(-c2ccccc2)cc1 (stereo not given)	95.6	-11.0
O=C1C(Nc2cccc(O)c2)=C(n2nnc3ccccc32)C(=O)c2ccccc21	0.6*	15.0
Cc1[nH]c(=O)c(C#N)c(C)c1CCC(=O)N1CCCSC1=Nc1ccccc1C(C)C	97.2	-3.0
CCN1/C(=C\C=C2C(=O)OC(C)(C)OC2=O)Sc2ccccc21	75.5	-82.0
Cc1cc(C)cc(NS(=O)(=O)c2ccc3c(c2)OCCN3C(=O)c2ccco2)c1	96.5	7.0
CC1CN(C(=O)COC(=O)C23CC4CC(CC(C4)C2)C3)CC(C)O1 (stereo not given)	97.5	-20.0
c1csc(-c2nc3cnccn3c2NC2CCCCC2)c1	85.8	12.0
COc1ccccc1C(=O)CSc1ccc(Cl)cc1	6.6*	-17.0
Clc1ccc(-c2nc(NCc3ccco3)c3ccccc3n2)c(Cl)c1	52.1	-36.0
Cc1ccc(-c2nc3cccc(C)n3c2Nc2ccc3c(c2)OCO3)o1	2.2*	x
COc1ccc(N2CCN(CCCNC(=O)NC3CC(=O)N(c4ccc5c(c4)OCCO5)C3)CC2)cc1 (stereo not given)	123.0	4.0
Cc1ccc(S(=O)(=O)N2N=C(C(C)C)CC2(O)C(F)(F)F)cc1 (stereo not given)	96.8	7.0
CC(OC(=O)C1CCN(c2ccc(C(F)(F)F)cn2)CC1)C(=O)Nc1ccccc1F (stereo not given)	113.9	-4.0
Cc1cc(C)c2cccnc2c1O	3.0*	21.0
COc1ccc2ccc(OC)c(/C=C3/NC(=O)NC3=O)c2c1	104.8	9.0
CCOC(=O)C1CCN(C(=O)c2ccc3c(c2)CCCN3S(C)(=O)=O)CC1	97.3	11.0
SMILES	Sa growth 42C	S aureus helic
O=c1c2c(-c3cccs3)csc2[nH]c(=S)n1-c1ccccc1	108.4	3.0
O=C(O)CCCCN1C(=O)CSC1=S	85.8	12.0
COc1cccc(NC(=O)N2Cc3ccccc3Oc3ncccc32)c1	96.9	-22.0
S=c1[nH]c(-c2ccccc2)cs1	16.3*	-7.0
Cc1ccccc1NS(=O)(=O)C(F)(F)F	92.7	-16.0
CC(Oc1ccc(I)cc1)C(=O)Nc1ccc(S(N)(=O)=O)cc1 (stereo not given)	103.3	x
Cc1cc(N2CCCC2)nc(-n2nc(C)cc2C)n1	7.7*	0.0
Cc1ccc(CN(C)c2nc(-c3cccnc3)nc3sc4c(c23)CCCC4)o1	2.1*	-6.0
O=C(NC1CCCC1)c1cc(=O)[nH]c2ccc(S(=O)(=O)N3CCCC3)cc12	110.2	3.0
Cc1ccc(O)c(C(=O)CC(=O)c2cccs2)c1	6.4*	-8.0
CSc1ccc(CCNC(=O)c2ccc3c(=O)n4c(nc3c2)CCCCC4)cc1	106.7	7.0
Cc1ccc(OCCCn2ccnc2)cc1	101.8	10.0
CSc1c(-c2ccc(Cl)cc2)[nH]c2ccccc12	20.6*	x
O=C(NC1CCCC1)c1cc(-c2ccc(Cl)s2)nc2ccccc12	110.9	5.0
C=CCN(CC=C)Cn1nc(Nc2ccccc2F)sc1=S	70.7	-11.0
Cc1onc(-c2c(Cl)cccc2Cl)c1C(=O)NCCS(=O)(=O)c1ccccc1	117.3	x
CCNC(=O)/N=C1\NC(=O)C(C(C)C)O1 (stereo not given)	86.3	-7.0
CCn1c(=O)n(CC)c2cc(N3CCCC3)c(NC(=O)CC(=O)OC)cc21	87.6	14.0
O=C(O)/C=C/C(=O)Nc1ccc(C2CCCCC2)cc1	146.0	x
O=C(NCCc1ccc(Cl)cc1)c1ccc(CS(=O)Cc2cccc(Cl)c2)o1 (stereo not given)	7.4*	x
CC1CCCCC1NC(=O)c1ccc[nH]c1=S (stereo not given)	38.3	33.0
COc1ccc(C(=O)Nc2c(O)c3ccccc3oc2=O)cc1OC	98.1	-3.0
COc1ccc(Cn2nnc3c(=O)[nH]c(C4CCN(C(=O)c5ccc(C)cc5)CC4)nc32)cc1OC	10.3	x
COc1ccc(-n2nnnc2SCSc2nnnn2-c2ccc(OC)cc2)cc1	116.7	8.0
O=C1NCCCCC1N=CNO (stereo not given)	100.7	x
SMILES	Sa growth 42C	S aureus helic
CCOc1ccc2c(c1)s/c(=N\C(=S)NC(=O)CN1C(=O)CCC1=O)n2C	109.2	19.0
O=c1[nH]sc2ccccc12	-1.8*	22.0
Cc1nc(SCCC(=O)O)c2c3c(sc2n1)CCCC3	x	-7.0
CC(C)CSc1nnc2n(-c3ccccc3)c(=O)c3ccccc3n12	100.3	-1.0
c1cncc(-c2nc(NCCSCc3ccco3)c3ccccc3n2)c1	5.9*	-8.0
COC(=O)c1sc(S(C)(=O)=O)c(C#N)c1-c1cccs1	0.2*	-38.0
c1ccc(Nc2c(-c3ccc(N4CCOCC4)cc3)nc3cnccn23)cc1	93.7	8.0
COCCNC(=O)c1c[nH]n2c(=O)c(Cc3ccc(Cl)cc3)c(C)nc12	79.4	14.0
COc1ccc(C2=NC(c3sccc3C)NC(c3cc(Cl)ccc3O)C2)cc1 (stereo not given)	92.1	18.0
CCC(CC)C(=O)N1c2ccccc2Sc2ccccc21	108.4	9.0
CC(C)(C)OC(=O)N/N=C1\CCCCc2ccccc21	83.8	-13.0
CN(Cn1nc(-c2ccc3c(c2)OCO3)oc1=S)C1CCCCC1	44.9*	2.0
Cc1ccc(N=C2N=C(N)c3ccccc32)cc1	95.4	17.0
CCc1c(C)sc2c1CCN(Cc1cccc(F)c1)C2c1ccccc1 (stereo not given)	-1.3*	x
Cc1ccccc1Cn1nnc2c(=O)[nH]c(C3CCN(C(=O)c4ccccc4)CC3)nc21	3.5*	x
O=C(Nc1cccc(NC(=O)C2COc3ccccc3O2)c1)c1ccccc1 (stereo not given)	79.3	2.0
O=C1C(Nc2ccccc2)=C(n2nnc3ccccc32)C(=O)c2ccccc21	85.6	13.0
COc1ccc(C)cc1NC(=O)c1c(Cl)nc2sccn12	117.0	-12.0
S=C1CCN(Cc2ccccc2)c2ccccc2N1	94.8	-1.0
C[n+]1ccc(/C=C\c2ccco2)c2ccccc21	3.2*	-25.0
Cc1onc(-c2c(Cl)cccc2Cl)c1C(=O)N[C@@H]1C(=O)N2[C@@H]1SC(C)(C)[C@@H]2C(=O)O	-0.4*	x
CNC(=O)c1c[nH]n2c(=O)c(Cc3ccccc3F)c(C)nc12	104.7	x
O=S(=O)(c1cc(O)cc(S(=O)(=O)C(F)(F)F)c1)C(F)(F)F	-0.3*	8.0
O=C(CCCCl)Nc1ccccc1Cl	99.9	-5.0

Screening data deposited in PubChem by ICCB-Longwood Screening Facility, Harvard Medical School.
